aSyn 5UTR act – Activators via SNCA 5'UTR binding, MLPCN; alpha-synuclein 5'UTR reporter, activators screen; 300,000 tested, 7.1% active; activity score, % (tested at 7.5 µM), hits read low; in the data active = activity score below about -60%
* hit, by the source's call. The list is a sample of the results.

SMILES	aSyn 5UTR act
O=C(NC(=S)Nc1ccc2c(c1)OCCO2)c1cccc(Br)c1	-302*
COc1ccc(/C=C/C(=O)NC2CCCCCC2)cc1S(=O)(=O)N1CCOCC1	-75*
Cc1ccc(NC(=O)NCC2CC2(Cl)Cl)cc1 (configuration not stated)	-165*
COc1cc(C(=O)Nc2ccc3c(c2)nc(C)n3C)cc(OC)c1OC	-92*
COc1ccc(C(=O)CC(=O)c2ccccc2)cc1	-125*
CC1Cc2ccccc2N1C(=O)/C=C/c1cccc(F)c1 (configuration not stated)	-170*
COC1c2ccccc2C(=O)N1CCc1ccc(Cl)cc1 (configuration not stated)	-73*
Cc1cc(O)c(C(=O)/C=C/c2ccccc2Br)c(=O)o1	-171*
COC(=O)c1ccc(COc2ccccc2/C=C(\C#N)C(=O)Nc2c(C)cccc2C)cc1	-82*
CC(C)S(=O)(=O)c1csc(C(=O)Nc2ccc(F)cc2)c1N	-100*
CCOC(=O)c1cnc2cc(-c3ccc(Br)cc3)nn2c1C	-131*
CCc1ccc(NC(=O)c2cnn(-c3ccccc3)c2C)cc1	-83*
O=c1c2ccccc2nnn1COc1ccc(Cl)cc1Br	-154*
O=C(c1cc(-c2ccc(O)cc2)on1)N1CCCCCC1	-94*
CSc1nnc(NC(=O)c2ccc(C)c(S(=O)(=O)N3CCOCC3)c2)s1	-73*
Cc1ccc(Cn2ccc(C3CC3)n2)cc1	-101*
Clc1ccccc1CSc1ncn(-c2ccccc2)n1	-185*
O=C(c1cc2ccccc2o1)N1CCCCCC1	-64*
Cn1c(SCc2ccc(F)cc2)nnc1-c1cccs1	-108*
O=C(/C=C1\NCC2c3ccccc3CCN2C1=O)c1ccccc1 (configuration not stated)	-156*
COc1ccc2oc(C(=O)NC(C)(C)C)c(C)c2c1	-138*
COC(=O)c1ccc(NC(=O)c2cc3sccc3n2C)cc1	-79*
CC(C)(C)n1cnc2cc(NC(=O)c3ccco3)ccc21	-88*
Cn1c(SCc2ccc3c(c2)OCO3)nnc1-c1ccccc1	-80*
c1cnc2nc(-c3ccc4c(c3)OCO4)cn2c1	-93*
SMILES	aSyn 5UTR act
O=c1c(Cl)c(Cl)cnn1Cc1nnc(-c2ccccc2Br)o1	-66*
C=CCSc1nnc2c(n1)[nH]c1c(C)cccc12	-158*
N/C(=N\N=C\c1ccc(O)c(O)c1)c1nonc1N	-130*
CCOc1cc(/C=C/C(=O)c2ccc(O)cc2)ccc1OCC(=O)N(C)C	-94*
CCCCC(=O)NC(c1ccccc1OC)c1ccc2cccnc2c1O (configuration not stated)	101
Cc1cc(C)c2nc(NC(=O)c3ccc([N+](=O)[O-])o3)sc2c1	-144*
Cc1ccc(N/N=C2\CS(=O)(=O)N(C)c3ccsc32)cc1	-149*
Brc1ccc(-c2csc(N3CCOCC3)n2)cc1	-132*
O=C(/C=C/Nc1ccc(F)c(Cl)c1)c1ccco1	-148*
CC(C)n1c(/C=C/c2ccccc2)nc2ccccc21	-118*
COc1ccc(NC(=S)N/N=C/c2ccc(F)cc2)cc1OC	-73*
CC(=O)c1ccc(N/C=C/C(=O)c2ccc(Br)cc2)cc1	-226*
CC(C)CSc1nc2ccccc2[nH]1	-95*
O=C1c2ccccc2C(=O)C1c1ccnc2ccccc12	89
Cc1ccc2c(c1)C(=O)C(=O)N2CCCOc1ccccc1C	-110*
CCOC(=O)c1[nH]c2c(c1C)C(=O)CC(c1ccco1)C2 (configuration not stated)	73
CCCOc1ccc(CSc2nc3ccccc3[nH]2)cc1	-127*
Cc1cccc2c3nc4ccccc4nc3n(C)c12	-78*
Cc1ccc(-c2nc3ncccc3o2)cc1N	-106*
Cc1[nH]c2ccccc2c1C(=O)CSC(=S)N1CCCCC1	-159*
CCCCN1C(=O)/C(=C/C=C2\SCCN2C)SC1=S	-121*
Cc1ccc2nc(-c3ccc(N4C(=O)CC(N5CCC(C(N)=O)CC5)C4=O)cc3)sc2c1 (configuration not stated)	-72*
Cc1cc(NC(=O)NC(=O)c2cccc(OC(F)(F)C(F)F)c2)n[nH]1	-119*
O=[N+]([O-])c1ccc(-c2cn3c(n2)CCC3)cc1	-129*
CCc1ccc2[nH]c(C(=O)Nc3ccc4c(c3)OCO4)cc2c1	-94*
SMILES	aSyn 5UTR act
COc1ccc(Cc2nnc(N/N=C/c3ccc(O)cc3)[nH]c2=O)cc1OC	82
Cc1ccc(NC(=O)CSc2nnc(-c3ccccc3C)o2)cc1C	-89*
Cc1csc(Nc2nc(N)c(C(=O)Nc3ccccc3)o2)n1	-131*
COc1ccc2[nH]cc(C(=O)CN3CCC(C)CC3)c2c1	-177*
COc1ccc(NC(=O)/C=C/c2ccccc2)cn1	-116*
O=C(CSc1nnc2ccccn12)Nc1cccc(-c2nc3ccccc3s2)c1	-134*
Cc1ccsc1/C=N/Nc1ncc(Cl)cc1Cl	-71*
Cc1sc(NC(=O)c2sc3nc4c(C)cccc4cc3c2N)c(C#N)c1C	-119*
O=C(NC1=NCCS1)c1cccc(Br)c1	-75*
COC(=O)c1sc(NC(=O)c2cc3c(s2)CCCC3)nc1C	-204*
Clc1cccc(Cl)c1/C=C/c1ccn[nH]1	-232*
COc1ccc(N=Cc2c(O)c3ccccc3n2C(C)=O)cc1	-132*
COC(=O)c1c(NC(=O)CCl)sc(C(=O)N2CCOCC2)c1C	-83*
CC(=O)c1c(C)[nH]c(C(=O)Nc2nc(C)cs2)c1C	86
CN(C)c1ccc(/C=C/c2cccc[n+]2[O-])cc1	-101*
CN1N=C2c3ccccc3CCC2C1c1ccc(F)cc1 (configuration not stated)	-110*
CCc1ccc(CNc2ccc3c(c2)ncn3C(C)(C)C)cc1	-156*
CCc1nc2ccc(C(=O)O)cc2nc1CC	-63*
N#C/C(=C/c1ccc(N2CCCC2)c([N+](=O)[O-])c1)c1nc2ccccc2[nH]1	-78*
Nc1c(C(=O)c2cccs2)oc2ccccc12	-99*
c1ccc(Nc2nc(-c3ccncc3)cs2)cc1	-151*
Cc1ccc(C(=O)Nc2nc(C)c(C(=O)N(C)C)s2)o1	-77*
O=[N+]([O-])c1ccccc1N/N=C/c1c[nH]c2ccccc12	-105*
Cc1nc(C(=O)Nc2ccccc2)sc1C1(C)CC(c2cccnc2)=NO1 (configuration not stated)	-111*
O=C(CSc1ccc(-c2ccccc2)nn1)N1CCCCC1	-155*
SMILES	aSyn 5UTR act
CCN1CCc2c(sc(NC(=O)C3COc4ccccc4O3)c2C(N)=O)C1 (configuration not stated)	-96*
O=C(NNc1ncnc2ccccc12)c1cccc(Cl)c1	-84*
CCOC(=O)c1ccc(NC(=O)c2nc(S(=O)(=O)Cc3ccccc3)ncc2Cl)cc1	54
O=C(c1ccc(F)cc1)c1ccc(-c2ccc(F)cc2)nc1	-141*
CN(C)S(=O)(=O)c1ccc(C(=O)Nc2ccc3ncccc3c2)cc1	-86*
O=C(COc1ccccc1[N+](=O)[O-])N/N=C/C=C/c1ccco1	-73*
COCC(=O)Nc1c(C(=O)Nc2cccc(OC)c2)oc2ccccc12	-218*
O=C(CSc1ccc(F)cc1)Nc1ccc(C2SCCS2)cc1	-155*
COc1cc(C(=O)N/N=C/c2ccc3c(c2)c2ccccc2n3C)ccc1O	-117*
O=C(Nc1cccnc1)c1ccc(-c2ccc(Cl)cc2)o1	-190*

Bioassay records: PubChem BioAssay, Broad Institute
